About 960 (1.5%) of roughly 66,000 compounds showed an effect of 50% or more. What follows is part of a selection rich in strong results, with near analogues and random picks from the rest.
System: Trypanosoma brucei
Assay: Trypanosoma brucei 72 hour study
Format: functional, organism-based
Parameters: scale not given: in the data most compounds retested in dose-response had high values

O=C(c1cnn2c1OCCC2)N1CCC2(CC1)OCCO2
Percent Effect (30 µM, 30.03 µM): 55.16%

Cn1ccnc1NC[C@@H]1CCC[C@@H]2CN(Cc3cccnc3)C[C@@H]21.O=C(O)C(F)(F)F
Percent Effect (30.3 µM, […]): -5.749%

CN1C[C@H](NC(=O)c2cscn2)[C@@H]2OCCC[C@@H]21.O=C(O)C(F)(F)F
Percent Effect (30.3 µM, […]): -88.97%

COCCNC(=O)[C@@]12CCO[C@@H]1CCN(Cc1ccncc1)C2.O=C(O)C(F)(F)F.O=C(O)C(F)(F)F
Percent Effect (30 µM, 30.03 µM): 13.68%

c1ccc(CO[C@H]2C[C@@H]3CN(Cc4cccnc4)C[C@@H]3C2)cc1
Percent Effect (30.3 µM, […]): 51.09%

Cc1ncc(CN2C[C@H]3C[C@H](OCc4ccccc4)C[C@H]3C2)cn1
Percent Effect (30.3 µM, […]): 6.96%

c1ccc(CO[C@H]2C[C@@H]3CN(Cc4cncnc4)C[C@@H]3C2)cc1
Percent Effect (30.3 µM, […]): -7.208%

CN(C)CCN1CCN(Cc2nccs2)Cc2cccnc21.O=C(O)C(F)(F)F.O=C(O)C(F)(F)F.O=C(O)C(F)(F)F
Percent Effect (30.3 µM, […]): -78.15%

O=C(NCCc1ccccn1)[C@@]12CCO[C@@H]1CCN(C1CCC1)C2.O=C(O)C(F)(F)F.O=C(O)C(F)(F)F
Percent Effect (30.3 µM, […]): 7.888%

O=C(O)C(F)(F)F.O=C(O)C(F)(F)F.c1ccc(OCC2C[C@@H]3[C@@H](C2)OCCN3CC2CCOCC2)nc1 (some centres not stated)
Percent Effect (30.3 µM, […]): -46.45%

CCN1CCN(Cc2nc(CC(C)C)no2)CC1
Percent Effect (10 µM): -12.44%

CCN1CCN(Cc2csc(C(C)C)n2)CC1
Percent Effect (30.3 µM, […]): 81.77%

CC(C)c1nc(CC(=O)N2CCN(C)CC2c2ccccc2)cs1 (configuration not stated)
Percent Effect (30 µM, 30.03 µM): -91.57%

COCCCNc1c(C#N)c2c(c3nncn13)CN(C)CC2.Cl
Percent Effect (30 µM, 30.03 µM): -37.83%

Cl.Cl.c1ccc(COC[C@H]2CCC[C@@]23CNCCO3)nc1
Percent Effect (30.3 µM, […]): -51.33%

O=C(O)C(F)(F)F.O=C(O)C(F)(F)F.c1cnc(N2CCO[C@H]3CN(CC4CCOCC4)C[C@H]32)nc1
Percent Effect (30.3 µM, […]): -91.37%

O=C(O)C(F)(F)F.c1cc(CN2CC[C@@H]3CN(c4cnccn4)C[C@@H]3C2)ccn1
Percent Effect (30.3 µM, […]): -4.355%

COc1cc(CNCC(O)c2ccccc2F)cc2c1OCO2 (configuration not stated)
Percent Effect (30.3 µM, […]): 55.14%

COc1cc(CNC(C)Cn2ccnc2)cc2c1OCCO2 (configuration not stated)
Percent Effect (30.3 µM, […]): -9.51%

COc1cc(CNCC(O)c2ccc(F)cc2F)cc2c1OCO2 (configuration not stated)
Percent Effect (30.3 µM, […]): 68.01%

COc1cc(CNC(C)Cn2cccn2)cc2c1OCCO2.Cl (configuration not stated)
Percent Effect (30.3 µM, […]): -12.29% | Percent Effect (10 mM, 10 mM as filed; unlikely as a test dose): -15.19%

Cc1nc(CN2CCN3C[C@H](Oc4cncnc4)C[C@H]3C2)cs1.O=C(O)C(F)(F)F.O=C(O)C(F)(F)F
Percent Effect (30.3 µM, […]): -64.45%

Cc1cnc(N2CC3(CCN(Cc4cccnc4)C3)C2)nc1.O=C(O)C(F)(F)F.O=C(O)C(F)(F)F
Percent Effect (30.3 µM, […]): -6.103%

O=C(O)C(F)(F)F.O=C(O)C(F)(F)F.c1cnc(N2CCN3C[C@H](Oc4cncnc4)C[C@H]3C2)nc1
Percent Effect (30.3 µM, […]): -14.25%

CCN1CCc2c(cccc2NC(=O)CN(C)C2CCSC2)C1 (configuration not stated)
Percent Effect (30 µM, 30.03 µM): -20.21%

O=C(O)C(F)(F)F.c1cncc(CN2C[C@H]3CCC[C@@H](CNc4cnccn4)[C@H]3C2)c1
Percent Effect (30.3 µM, […]): -2.256%

Cc1ccc(CN2CC[C@]3(C[C@H](OCc4ccccn4)CO3)C2)o1.O=C(O)C(F)(F)F.O=C(O)C(F)(F)F
Percent Effect (30 µM, 30.03 µM): 4.871%

O=C(Cc1c[nH]c2ccccc12)N1CCC(Nc2ccccc2)CC1
Percent Effect (30.3 µM, […]): -16.2%

O=C(c1cc2cc(F)ccc2[nH]1)N1CCC(Nc2ccc(F)cc2)CC1
Percent Effect (30.3 µM, […]): 86.11%

O=C(c1ccc2c(c1)COC2)N1CCC(Nc2ccccc2)CC1
Percent Effect (30 µM, 30.03 µM): 15.22%

O=C(O)C(F)(F)F.O=C(O)C(F)(F)F.O=C(O)C(F)(F)F.c1cc(CN2CCO[C@H]3[C@H](OCCN4CCCC4)CC[C@@H]32)ccn1
Percent Effect (30.3 µM, […]): -7.413%

C[C@H]1C[C@H]2CN(Cc3ccccn3)CC[C@@H]2O1.O=C(O)C(F)(F)F.O=C(O)C(F)(F)F
Percent Effect (30 µM, 30.03 µM): -2.942%

CCOCCN1C[C@@H]2CCCO[C@@H]2[C@H](NC(=O)c2cnoc2C)C1.O=C(O)C(F)(F)F
Percent Effect (30.3 µM, […]): -87.51%

O=C(c1csc(-c2ncccn2)n1)N1CCN2CCCCC2C1 (configuration not stated)
Percent Effect (30 µM, 30.03 µM): 9.676%

O=C(Cc1ccc(-n2cccn2)cc1)N1CCN2CCCCC2C1 (configuration not stated)
Percent Effect (30 µM, 30.03 µM): 56.58%

O=C(Cc1csc(-c2ncccn2)n1)N1CCN2CCCCC2C1 (configuration not stated)
Percent Effect (30 µM, 30.03 µM): -4.944%

CCS(=O)(=O)N1CCc2ccc(NC(=O)Nc3cccc(C#N)c3)cc21
Percent Effect (30 µM, 30.03 µM): 29.43%

O=C(O)C(F)(F)F.O=C(O)C(F)(F)F.O=C1CC[C@@H]2[C@@H](CCN2Cc2ccccn2)N1CC1CC1
Percent Effect (30.3 µM, […]): 9.459%

CC(N)Cc1ccccc1Sc1ccc(O)cc1.CC(N)Cc1ccccc1Sc1ccc(O)cc1.O=C(O)C(=O)O (configuration not stated)
Percent Effect (30 µM, 30.03 µM): 73.02%

CNC(C)Cc1ccccc1Sc1ccc(O)cc1.Cl (configuration not stated)
Percent Effect (30 µM, 30.03 µM): -13.84%

CC(N)Cc1ccccc1Sc1ccccc1.O=C(O)/C=C\C(=O)O (configuration not stated)
Percent Effect (30 µM, 30.03 µM): 99.41%

O=C(O)C(F)(F)F.O=C(O)C(F)(F)F.c1cncc(O[C@H]2CC[C@H]3[C@H]2OCCN3C2CCCC2)c1
Percent Effect (30 µM, 30.03 µM): -21.55%

CN(C)[C@@H]1CN(C(=O)Cc2cccs2)[C@@H]2CCCO[C@H]12.O=C(O)C(F)(F)F
Percent Effect (30.3 µM, […]): -91.09%

COCCN1CC[C@]2(CN(Cc3cccnc3)C[C@H]2C)C1=O.O=C(O)C(F)(F)F.O=C(O)C(F)(F)F
Percent Effect (30.3 µM, […]): -47.24%

CN1C(Cn2cccn2)C[C@@H]2CN(Cc3cccnc3)CC[C@@H]21.O=C(O)C(F)(F)F.O=C(O)C(F)(F)F.O=C(O)C(F)(F)F.O=C(O)C(F)(F)F (some centres not stated)
Percent Effect (30.3 µM, […]): -14.63%

COCCN1CCO[C@@H]2CN(S(=O)(=O)c3cccnc3)C[C@@H]2C1.O=C(O)C(F)(F)F.O=C(O)C(F)(F)F
Percent Effect (30.3 µM, […]): -14.72%

— ChEMBL document CHEMBL3988442, “University of Dundee, Small-Polar-MMV Screening Library” (2021)
